Shown are actives, neighbours in structure and some others; about 5.4% of the full set was active somewhere.
RORgamma inh: inhibitors of mouse ROR gamma transcriptional activity | 310,000 tested, 5.4% active | Drosophila S2 Gal4-RORgamma UAS-luciferase reporter, 20 h | P51450 | Potency, µM (series often up to 53.6 µM), without a hit: at the top dose activity change, negative = inhibition, hits mostly inhibitors; also: potency is read from the fitted curve at half-maximal effect; % is scaled to controls: 0 for no effect and ±100 for the full control effect; nearly all actives have a fitted effect of over 60% in size
Target sequence (P51450 whole entry, looked up, the tested form may be a part): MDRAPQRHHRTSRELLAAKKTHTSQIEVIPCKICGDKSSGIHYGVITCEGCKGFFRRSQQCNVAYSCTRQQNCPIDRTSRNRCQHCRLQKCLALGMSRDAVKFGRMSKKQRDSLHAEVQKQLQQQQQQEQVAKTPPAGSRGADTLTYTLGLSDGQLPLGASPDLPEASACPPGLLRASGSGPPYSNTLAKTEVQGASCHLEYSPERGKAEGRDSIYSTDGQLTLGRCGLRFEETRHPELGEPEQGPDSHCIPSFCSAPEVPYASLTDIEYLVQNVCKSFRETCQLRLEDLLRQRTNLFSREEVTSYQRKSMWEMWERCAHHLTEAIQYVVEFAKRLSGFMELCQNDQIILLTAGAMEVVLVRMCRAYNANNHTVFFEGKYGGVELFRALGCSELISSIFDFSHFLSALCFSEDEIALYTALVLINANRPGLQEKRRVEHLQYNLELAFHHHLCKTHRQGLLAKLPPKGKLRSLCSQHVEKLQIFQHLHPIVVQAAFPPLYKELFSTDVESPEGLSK
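Compounds are pin-transferred onto Drosophila Schneider cells expressing a copper-inducible Gal4–ROR gamma transactivation domain fusion. After 1 hr, copper sulfate is added to 700 uM final; luciferase is read 20 hr later.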
VP16 counter: inhibits Gal4-VP16 luciferase reporter, ROR gamma counter-screen; AID 2546; 310,000 tested, 3.5% active; Drosophila S2 Gal4-VP16 UAS-luciferase, luminescence, 20 h; Potency, µM (highest dose often 53.6 µM), for the others: top-dose activity, negative = inhibition, hits mostly inhibitors;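 also: Gal4-VP16 expression switched on by copper sulfate through the metallothionein promoter; potency is read from the fitted curve at half-maximal effect; % is scaled to controls: 0 for no effect and ±100 for the full control effect; nearly all actives have a fitted effect of over 50% in size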
Six1-Eya2 blk: inhibitors of human Six1/Eya2 interaction | Q15475+O00167 | activity change, % (no concentration beside the values) | AID 651725 | AlphaScreen GST-Six1/His-Eya2 binding, biochemical; stronger effect = lower value | 360,000 tested, 0.56% active; in the data active = activity change below about -65%; inconclusive = mostly about -30% to -63%; also: % is scaled to controls: 0 for no effect and ±100 for the full control effect
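Homogeneous AlphaScreen proximity assay pairing GST-Six1 with His-tagged Eya2 (added as 5X mix: 250 nM and 500 nM) in 50 mM Tris pH 8.0, 300 mM NaCl, 1 mM TCEP. Glutathione donor and nickel acceptor beads; 1 h, 37 °C, dark.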
p53 reactivation: restores transcriptional activity of mutant p53; 320,000 tested, 0.063% active; H1299 p53-A138V BP100-luciferase reporter, luminescence, 24 h; Potency, µM (series often up to 92.2 µM), inactives show at the highest dose activity change, positive = activation, most hits filed as activators; AID 504706; also: potency is read from the fitted curve at half-maximal effect; % of control where 0% means no effect; nearly all actives have a fitted effect of over 45% in size
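p53-null H1299 cells stably carrying temperature-sensitive p53-A138V and a BP100-luciferase reporter were pinned with compounds (4-point, 1:5 series) and held 24 hrs at 37 deg C. Luminescence was read 10 min after detection reagent.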
CtBP-E1A inh: CtBP/E1A binding inhibition; activity change, % (no concentration beside the values); AlphaScreen GST-E1A/His-CtBP binding, 1536-well; stronger effect = lower value; 340,000 tested, 0.49% active; in the data active = activity change below about -65%; inconclusive = mostly about -30% to -63%; also: % is scaled to controls: 0 for no effect and ±100 for the full control effect
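AlphaScreen with 125 nM GST-E1A and 125 nM His-CtBP (5X stocks) in Tris pH 8.0, 300 mM NaCl, BSA, Tween 20, TCEP. Compounds preincubated 2 h at 37 deg C, then glutathione donor/nickel acceptor beads added for 1 h at 37 deg C in dark.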
Numbers without * were called inactive; ? = inconclusive; . = no result shown; [ ] = remark or other dose. Unless noted, calls follow the shape of the dose curve; as a rule, active = well fitted curve in the direction sought with a large enough effect; inconclusive = small, poorly fitted or top-dose-only effect, or another doubt; inactive = no such curve, though single readings can be large; an effect the other way counts as inactive or inconclusive.

SMILES	RORgamma inh	VP16 counter	Six1-Eya2 blk	p53 reactivation	CtBP-E1A inh
CCC1(c2ccccc2)NC(=O)N(CC(=O)Nc2ccccc2N2CCCC2)C1=O (stereo not drawn)	.	.	0.0	-8.7%	-68.0*
CCCCNC(=S)NC(=O)c1ccc([N+](=O)[O-])cc1	4.47µM*	?	-28.6	?	-0.2
O=C(Nc1nccs1)c1ccc(COc2c(F)c(F)cc(F)c2F)cc1	11.2µM*	-12.5%	-10.1	?	.
Cc1cc(C2=NNC(=NC3CCCCC3)SC2)c(C)n1-c1c(C)n(C)n(-c2ccccc2)c1=O	-7.7%	-27.4%	-2.0	-1.0%	.
CCOC(=O)C(Cc1c[nH]c2ccc([N+](=O)[O-])cc12)(NC(C)=O)C(=O)OCC	.	.	-5.4	.	5.0
COc1ccc(-n2c(=O)c(-c3ccc(Cl)cc3)nc3cnc(N4CCNCC4)nc32)cc1	?	-12.2%	.	.	.
COc1ccc2oc(=O)c(C(=O)Nc3cccc(C(C)=O)c3)cc2c1	2µM*	5.62µM*	3.1	?	.
Cn1c(/C=C/c2ccc([N+](=O)[O-])o2)nc2ccccc2c1=O	6.31µM*	6.31µM*	-8.9	-11.4%	6.4
CCOc1ccc(NC(=S)Nc2ccc(OC)cc2)cc1	7.94µM*	?	-6.5	-1.3%	-2.1
CN(C)S(=O)(=O)c1cccc(-c2nnc3n2CCCCC3)c1	-0.4%	-1.6%	6.3	-3.6%	.
CC1=CC(C)(C)NC(=S)N1c1cc(C)cc(C)c1	3.55µM*	?	-4.0	-3.0%	7.1
c1ccc(CN=C2NN=C(c3cc4ccccc4o3)CS2)cc1	?	20µM*	-4.2	?	-6.6
O=c1c2ccccc2nc(-c2cccc(Cl)c2)n1O	1.4%[0.365 µM]	.	1.9	3.0%	0.0
O=C(Nc1nc2ccccc2s1)C1c2ccccc2Oc2ccccc21	11.2µM*	?	-8.0	-9.9%	12.3
Cc1c(Cl)cccc1NC(=S)NCc1ccccc1Cl	1.12µM*	1.58µM*	6.6	11.3%	3.7
CCCCNC(=O)O/N=C(\N)CS(=O)(=O)C(C)(C)C	3.1%	10.5%	9.2	1.7%	-23.9
O=C1Nc2ccccc2N(O)N1c1cc(-c2ccc(Cl)cc2)[nH]n1	0.5%	5.1%	3.8	-2.3%	5.9
C=CCn1c(-c2csc3c2CCC(C)C3)n[nH]c1=S (stereo not drawn)	1.41µM*	2.51µM*	-10.5	1.2%	-8.6
CC(C)(C)CC(C)(C)c1ccc(O)c(CN2CCN(CCC#N)CC2)c1	25.1µM*	-23.8%	-14.2	-1.1%	-12.1
Cc1nc2ccccc2n1C(C)c1ccccc1 (stereo not drawn)	-15.8%[1.91 µM]	?	-1.5	5.1%	3.3
CNC[C@@H](O)[C@@H](O)[C@H](O)[C@H](O)CO	12.7%[10 µM]	-1.1%	.	.	.
O=S(=O)(O)c1cc(I)c(O)c2ncccc12	?	-1.3%	.	.	.
C=CCNC(=O)c1sccc1Oc1ccc(F)cc1[N+](=O)[O-]	16.1%	-3.2%	-1.1	5.4%	-5.5
CC1CCc2cc(F)ccc2N1S(=O)(=O)c1ccc(Cl)nc1 (stereo not drawn)	?	-11.2%	17.2	2.7%	6.8
C/C(=N\Nc1cc(N2CCOCC2)nc(C)n1)c1cccc([N+](=O)[O-])c1	-7.9%	-1.5%	-2.6	1.5%	2.6
SMILES	RORgamma inh	VP16 counter	Six1-Eya2 blk	p53 reactivation	CtBP-E1A inh
O=C(COc1ccccc1Cl)NC(=S)N1CCc2ccccc21	0.708µM*	1.12µM*	-0.5	6.8%	11.0
CC(OC(=O)Cc1c[nH]c2ccccc12)C(=O)Nc1ccc(S(N)(=O)=O)cc1 (stereo not drawn)	.	.	-4.6	-4.9%	0.7
CCc1c(Cl)nc(N)nc1Nc1ccccc1C	.	.	-0.9	.	4.9
CCOc1cc(/C=N/NC(=O)c2ccccn2)ccc1OC(=O)c1ccc(F)cc1	17.8µM*	?	-15.4	-1.6%	-4.3
COc1ccc([N+](=O)[O-])cc1/C=N/NC(=O)Cc1ccccc1	7.94µM*	?	-7.9	0.0%	.
COCCN(CC(=O)NC1CCCCC1)C(=O)/C=C/C(=O)c1ccc(OC)cc1O	-7.4%	3.6%	-1.8	9.7%	19.5

High-throughput results from PubChem.
